This passage reports max response, negative = inhibition and Potency results from PubChem BioAssay AID720504 (National Center for Advancing Translational Sciences (NCATS), 2013).

Structures are written as SMILES. Among all 360,000 compounds or so, about 10,000 (2.8%) were called active. About 4% were inconclusive and are not listed. Many of the other results were omitted from the sample, so actives are more common in it than they were. A number with no mark means an inactive call. The call rests on the fitted dose curve; in most records, active means well fitted inhibition curve with a large enough effect; inconclusive means small, poorly fitted or top-dose-only effect; inactive means flat fitted curve, though single readings scatter.
On the % scale 0 is the no-effect control and ±100 the full control effect; potency means the concentration at half of the fitted maximal effect.

This experiment deals with Serine/threonine-protein kinase PLK1 (Homo sapiens) (UniProt P53350). As to the kind of experiment: qHTS for Inhibitors of PLK1-PDB (polo-like kinase 1 - polo-box domain): Primary Screen. Further: nearly all actives have a fitted effect of over 65% in size. On max response, negative = inhibition: series mostly up to about 57 µM. The conditions noted are these: Plk1 PBD binding of FITC phosphopeptide, fluorescence polarization. For orientation: Quantitative high-throughput screening tests each substance at several concentrations.
Serine/threonine-protein kinase PLK1 (Homo sapiens), sequence (P53350 whole entry, looked up, the tested form may be a part): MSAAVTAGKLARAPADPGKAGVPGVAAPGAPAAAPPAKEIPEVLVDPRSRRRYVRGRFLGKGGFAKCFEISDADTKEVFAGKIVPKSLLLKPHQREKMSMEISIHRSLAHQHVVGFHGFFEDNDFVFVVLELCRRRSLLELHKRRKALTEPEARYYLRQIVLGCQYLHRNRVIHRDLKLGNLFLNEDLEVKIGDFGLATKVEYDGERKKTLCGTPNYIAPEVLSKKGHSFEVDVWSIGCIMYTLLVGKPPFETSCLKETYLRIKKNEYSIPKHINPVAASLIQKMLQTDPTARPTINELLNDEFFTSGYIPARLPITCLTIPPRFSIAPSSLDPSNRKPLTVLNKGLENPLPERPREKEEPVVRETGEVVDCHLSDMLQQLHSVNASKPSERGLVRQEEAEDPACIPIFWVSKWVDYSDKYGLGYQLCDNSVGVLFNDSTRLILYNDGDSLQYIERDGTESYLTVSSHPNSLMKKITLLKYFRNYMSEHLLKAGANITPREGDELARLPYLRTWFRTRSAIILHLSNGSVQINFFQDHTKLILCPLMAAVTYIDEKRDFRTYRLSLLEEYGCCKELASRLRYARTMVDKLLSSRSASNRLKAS
On to `OCC1OC(n2cnc3c(N4CCCC4)ncnc32)C(O)C1O` (stereo unspecified), for which the max response, negative = inhibition is -0.393%.
For the compound `CN(C)c1ccnc2sc(C(=O)c3ccccc3)c(N)c12`, the Potency is 29.9 µM (active).
Consider `CN(C)CCNC(=O)c1ccc(-c2cn3c(-c4ccc(Oc5ccccc5)cc4)cnc3cn2)cc1`, for which the max response, negative = inhibition is -16.6%.
Take `Cc1ccc(S(=O)(=O)N2CC3C(=O)C[C@@H](c4ccccc4Cl)N(S(=O)(=O)c4ccc(C)cc4)C3CC2c2ccccc2)cc1` (stereo partly specified): the max response, negative = inhibition was 1.78%.
On to `CC1=NN(C(N)=S)C(=O)C1N=Nc1cc(Cl)ccc1Cl` (stereo unspecified), for which the Potency is 26.7 µM (active).
Take `CC(C)C[C@H]1CNC(=S)N1C[C@H]1CCCN1C[C@H](Cc1ccc(O)cc1)N1C[C@H](Cc2ccc(O)cc2)N(CC2CCCCC2)C1=S`: the max response, negative = inhibition was 1.95%.
The same measure, in the same setting: next, `COc1ccc(C(=O)NC(=O)CSc2nnc(-c3ccco3)n2-c2ccccc2)cc1`: -12.5%; `CC(C)c1ccc(C(=O)OC2CCOC2=O)cc1` (stereo unspecified): -4.1%.
On to `COc1ccc(N2CCN(C(=S)Nc3ccc(S(N)(=O)=O)cc3)CC2)cc1`, for which the Potency was 13.4 µM (active).
`Cc1cc2nc(-c3ccc(F)cc3)c(Cc3ccsc3)n2c(C)c1Br`: the max response, negative = inhibition is -4.34%.
`FC(F)(F)C1CCCN(c2nsc3ccccc23)C1` (stereo unspecified): the Potency was 1.5 µM (active).
`Cc1ccc([C@@H]2CC(=O)[C@@H]3CN(S(=O)(=O)c4ccc(C)cc4)[C@H](c4ccccc4F)C[C@@H]3N2S(=O)(=O)c2ccc(Cl)cc2)cc1`: the max response, negative = inhibition is 3.58%.
Turning to `O=C(Cn1cnc2ccccc2c1=O)Nc1cccc(S(=O)(=O)N2CCCCC2)c1`, the Potency is 26.7 µM (active).
On to `COc1ccc(NC(=O)CSc2ncnc3[nH]ncc23)cc1`, for which the Potency was 3.77 µM (active).
On to `COC(=O)C1=C(N)Oc2cc(C)[nH]c(=O)c2C1c1ccc(Cl)cc1` (stereo unspecified), for which the Potency is 23.8 µM (active).
Take `Cn1c(=O)c2cc(NC(=O)NCCc3cccs3)ccc2n1Cc1cccc(C(F)(F)F)c1`: the max response, negative = inhibition is -2.39%.
For the compound `C[C@H](CO)N1C[C@H](C)[C@@H](CN(C)C(=O)C2CCCCC2)OCc2cnnn2CCCC1=O`, the max response, negative = inhibition was -18.4%.
On the same count and under the same terms, with `Cc1cc(C(=O)CC#N)c(C)n1CC(F)(F)F` the figure was -1.11%.
On to `CN1C(=O)/C(=N/OC(=O)c2ccccc2Br)c2ccccc21`, for which the Potency is 23.8 µM (active).
For `CCn1c(Cc2cccs2)nnc1SCC(=O)c1ccc(C)cc1`, the Potency is 16.8 µM (active).
With `C#CCOc1ccc(/C=C2/C(=O)NN(c3ccccc3)C2=O)cc1OC`, the Potency was 18.9 µM (active).
`CCOC(=O)c1cccc(NC(=O)CCc2nnc3ccc(N4CCOCC4)nn23)c1`: the max response, negative = inhibition was 2.15%.
As to `CC1(C(=O)NS(=O)(=O)c2cccs2)CCN1C(=O)Cc1ccc(-c2ccccc2)cc1` (stereo unspecified), the max response, negative = inhibition is -1.09%.
Same read-out and setting: next, `COc1cccc(-c2ccc3c(c2)N(Cc2ccccc2OC)C(=O)C(C)S3)c1` (stereo unspecified): 0.113%; `Cc1ccccc1CN1C(=O)CSCC1(C)C(=O)Nc1c(C)cccc1C` (stereo unspecified): -3.6%.
Still for that read-out and setting: with `Cc1cc2oc(=O)cc(CN(C)Cc3ccccc3)c2cc1Cl` the figure was -6.49%.
With `C[C@@H]1CN([C@H](C)CO)C(=O)CCCn2nncc2CO[C@@H]1CN(C)C(=O)OCc1ccccc1`, the max response, negative = inhibition is -21.8%.
For `OCCc1ccc(NCCc2ccco2)cc1`, the max response, negative = inhibition was -4.52%.
Same read-out and setting: next, `O=C(Nc1ccc2c(c1)[C@@H]1C[C@@H](CC(=O)N3CCCCC3)O[C@@H](CO)[C@@H]1O2)NC1CCCCC1`: 2.32%; `O=C1OCCOC2CCCc3oc(-c4ccccc4)c1c32` (stereo unspecified): -1.47%.
On to `Brc1ccc(-c2nn[nH]n2)cc1`, for which the Potency was 23.8 µM (active).
As for `CCOc1ccc(N2CC(C(=O)NCc3ccccn3)CC2=O)cc1` (stereo unspecified), the max response, negative = inhibition was 6.65%.
As to `COc1ccc(-c2coc3c(C(=O)NC(C)C)cccc23)c(C)c1`, the max response, negative = inhibition was -1.63%.
With `O=C(CSc1ccccc1)Nc1cccc(S(=O)(=O)N2CCOCC2)c1`, the Potency is 23.8 µM (active).
`COC(=O)c1ccc2nc(-c3ccc(F)cc3)c(Cc3ccc(C)cc3)n2c1`: the max response, negative = inhibition is 1.02%.
On the same count and under the same terms, with `CC(=O)CSc1nc(CCc2ccccc2)c(C#N)c(=O)[nH]1` the figure was 5.25%; with `Cc1cccc(C(=O)OCC(=O)Nc2sccc2C(N)=O)c1C`, 4.89%.
As for `COc1cc(N2C(=O)CSC2=S)cc(OC)c1OC`, the max response, negative = inhibition was -18.2%.
The same measure, in the same setting: with `COc1ccc(CC(N)c2csc(NC(=O)Nc3ccc(C(C)C)cc3)n2)cc1` (stereo unspecified) the figure was -5.6%.
As for `O=C(NCCN1CCOCC1)/C(=C/c1ccc(F)cc1)NC(=O)c1ccccc1`, the max response, negative = inhibition is -12.8%.
On the same count and under the same terms, next, `CCC(C(=O)NCc1ccccc1)n1c(Cc2cc(F)cc(F)c2)nc2ccccc21` (stereo unspecified): 2.43%.
Take `Cc1sc2nc(-c3ccccc3F)oc(=O)c2c1C`: the max response, negative = inhibition is -3.03%.
With `CCn1c(=S)[nH]c2cc(S(=O)(=O)N3CCOCC3)ccc21`, the Potency was 29.9 µM (active).
Turning to `COc1ccc(NC(=O)COC(=O)C2COc3ccccc3O2)cc1` (stereo unspecified), the max response, negative = inhibition is -3.22%.
Regarding `CCCCCc1c(-c2cccc(Br)c2)ncn1CCc1ccccc1OC`, the max response, negative = inhibition was -9.6%.
The same measure, in the same setting: next, `COCCNc1nc(NCc2ccc(NC(C)=O)cc2)c2sccc2n1`: -10.2%.
On to `CCOC(=O)CSc1nccc(N(C)C)c1C#N`, for which the max response, negative = inhibition is -3.55%.
Turning to `COc1ccccc1CC1(C)C(=O)Nc2ccc(OC(F)(F)F)cc21` (stereo unspecified), the max response, negative = inhibition is -13.6%.
As for `CCN(C(=O)CSc1ncn[nH]1)c1cccc2ccccc12`, the max response, negative = inhibition was -2.53%.
With `COCCNc1nc(Nc2ccccc2Cl)c2sc(-c3ccccc3)cc2n1`, the max response, negative = inhibition is -12.6%.
On the same count and under the same terms, next, `COc1ccc(C(C)(NC(C)=O)c2nc(-c3ccc(S(C)(=O)=O)cc3)cs2)cc1` (stereo unspecified): 0.405%.
Turning to `CCc1nc2ccc(C(=O)N(C)CCN(C)C)cn2c1N(CC)CCOC`, the max response, negative = inhibition was -14.3%.
For the compound `Cc1nc2c(OCc3ccc(Cl)cc3Cl)cccn2c1N(C)CC1CC1`, the max response, negative = inhibition is -13%.
Turning to `N#Cc1c(-c2ccccc2)nc(SCc2cccc(C(F)(F)F)c2)[nH]c1=O`, the Potency was 23.8 µM (active).
As to `O=C(CN1CCOCC1)Nc1cccc([N+](=O)[O-])c1`, the max response, negative = inhibition is -23.6%.
With `O=c1[nH]c(SCc2cccc(F)c2)nc2ccccc12`, the max response, negative = inhibition is -13.9%.
The same measure, in the same setting: next, `CCCCCCN1C[C@H](O)[C@@H](n2cc(C3CC3)nn2)C[C@@H]1c1ccc(Cl)cc1`: -0.475%.
Consider `CNC(=O)C[C@H]1C(=O)N(c2ccc(OC)cc2)C[C@@H]1Cc1ccccc1`, for which the max response, negative = inhibition was -11.8%.
As to `O=C(c1ccc[nH]c1=S)N1CCN(S(=O)(=O)c2ccc(Br)cc2Cl)CC1`, the Potency was 26.7 µM (active).
On to `COc1ccccc1C1C(C#N)=C(N)Oc2c1c(-c1ccccc1)nn2-c1ccccc1` (stereo unspecified), for which the max response, negative = inhibition was -0.276%.
Still for that read-out and setting: next, `c1ccc2c(c1)nnn2-c1ccncc1`: -7.91%; `CC1(C)CC(=O)C=C(c2ccc(COC(=O)c3cc(F)cc(F)c3)cc2)C1=O`: -3.92%.
For the compound `CCCCN1C(=O)CCC(C(=O)O)C1c1ccc(OC)cc1` (stereo unspecified), the Potency is 26.7 µM (active).
In the case of `COc1ccc(OC)c(-n2c(=S)[nH]c3cc(C(=O)N4CCCCC4)ccc3c2=O)c1`, the max response, negative = inhibition is 2.08%.
Regarding `CC1(C(=O)NS(=O)(=O)c2cccc(F)c2)CCN1C(=O)Cc1cc(F)ccc1F` (stereo unspecified), the max response, negative = inhibition is 1.7%.
Take `Cc1cccc(C)c1-n1nnnc1C1(C)CCC(=O)N1CCOc1ccccc1` (stereo unspecified): the max response, negative = inhibition was -8.78%.
The same measure, in the same setting: next, `CC(C)(C)NC(=O)NC(=O)COC(=O)Cn1c(C(F)(F)F)nc2ccccc21`: -11.6%.
For `CCOC(=O)c1cnc(SCC(=O)Nc2ccccc2C(=O)OC)nc1N`, the max response, negative = inhibition is 0.561%.
Still for that read-out and setting: next, `C=CCNC(=O)CCCC(=O)NCC=C`: 2.64%.
On the same count and under the same terms, next, `CN(C)CCNC(=O)c1cccc(-c2cnc3c(NC=O)cc(-c4cccc(C(F)(F)F)c4)cn23)c1`: -13.6%.
Turning to `OC(c1cc(Cl)cc(Cl)c1)c1ncc(-c2ccccc2C(F)(F)F)[nH]1` (stereo unspecified), the max response, negative = inhibition is 4.04%.
Still for that read-out and setting: next, `COc1cccc(C(O)c2ncc(-c3ccc4ccccc4c3)[nH]2)c1` (stereo unspecified): 5.51%.
In the case of `CC(C)(C)N1C(=O)c2c(C(=O)OCc3ccccc3)[nH]c(-c3ccccc3)c2C1=O`, the max response, negative = inhibition was -11.2%.
Still for that read-out and setting: next, `CCCNC(=O)C1(C)CCN1C(=O)C1(c2ccccc2)CC1` (stereo unspecified): -4.48%; `C[C@@H]1CN([C@H](C)CO)C(=O)c2cc(Br)cnc2O[C@@H]1CN(C)Cc1cncnc1`: -13.8%.
With `COc1ccc(NC(=O)C2Cc3c(-c4ccc(Cl)cc4)ccnc3O2)cc1` (stereo unspecified), the max response, negative = inhibition was 1.68%.
Still for that read-out and setting: with `O=C(Nc1ccccc1)c1ccccc1Br` the figure was -3.61%.
`CSc1ccc(CN2CCC2(C)C(=O)NCc2ccccc2Br)cc1` (stereo unspecified): the max response, negative = inhibition was 2.74%.
On the same count and under the same terms, with `CCC(CC)C(C(=O)NC1CCCC1)N1CCN(c2cc(C)nc3ccccc23)CC1` (stereo unspecified) the figure was -1.11%; with `CCCCN1CC(N2CCN(Cc3cccc(C)c3)CC2)CS1(=O)=O` (stereo unspecified), -2.99%.
With `O=C(c1ccc(C(F)(F)F)cc1)N1CCC(=O)N([C@H](COCc2ccccc2)Cc2ccccc2)CC1`, the max response, negative = inhibition was -8.35%.
Consider `COc1cccc(-n2nc(C(=O)N3CCN(Cc4ccccc4)CC3)c3ccccc3c2=O)c1`, for which the Potency is 29.9 µM (active).
Take `CSC1=NN(c2ccccc2)CN(c2ccccc2)N1C`: the max response, negative = inhibition was 3.5%.
Still for that read-out and setting: with `CCOc1ccc(NS(=O)(=O)c2ccc(C)c(C(N)=O)c2)cc1` the figure was 1.44%; with `CC(C)C[C@H]1CNC(=O)C(=O)N1C[C@@H]1CCCN1C[C@H](Cc1ccccc1)N1C[C@H](CC(C)C)N(CC2CCCCCC2)C(=O)C1=O`, 2.6%.
Turning to `CCC(=O)NC(=S)Nc1ccc(NC(=O)c2ccco2)c(Cl)c1`, the Potency is 29.9 µM (active).
